Screening results deposited in PubChem BioAssay by several laboratories.
Gli-Sufu block – Gli-Sufu pathway antagonists, primary screen, luciferase luminescence, Sufu-KO-LIGHT cells, uHTS; Sufu-KO-LIGHT fibroblasts, Gli luciferase reporter luminescence; inhibition, % at 5 µM; 340,000 compounds, 0.74% hits; AID 588413, 2011;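 active = inhibition above about 55%, limit read from the data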
Mdm2 MdmX PPI – inhibitors of human Mdm2-MdmX association, primary screen, cell-based, luminescence, split luciferase, SaOS-2, uHTS; Protein Mdm4 (Homo sapiens) + E3 ubiquitin-protein ligase Mdm2 (Homo sapiens), …; SaOS-2 split-luciferase Mdm2/MdmX complementation; inhibition, % at 8 µM; 330,000 compounds, 3% hits; AID 485346, 2010;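 active = inhibition of at least 50% at 8 µM in the primary screen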
Target sequence (O15151 whole entry, looked up): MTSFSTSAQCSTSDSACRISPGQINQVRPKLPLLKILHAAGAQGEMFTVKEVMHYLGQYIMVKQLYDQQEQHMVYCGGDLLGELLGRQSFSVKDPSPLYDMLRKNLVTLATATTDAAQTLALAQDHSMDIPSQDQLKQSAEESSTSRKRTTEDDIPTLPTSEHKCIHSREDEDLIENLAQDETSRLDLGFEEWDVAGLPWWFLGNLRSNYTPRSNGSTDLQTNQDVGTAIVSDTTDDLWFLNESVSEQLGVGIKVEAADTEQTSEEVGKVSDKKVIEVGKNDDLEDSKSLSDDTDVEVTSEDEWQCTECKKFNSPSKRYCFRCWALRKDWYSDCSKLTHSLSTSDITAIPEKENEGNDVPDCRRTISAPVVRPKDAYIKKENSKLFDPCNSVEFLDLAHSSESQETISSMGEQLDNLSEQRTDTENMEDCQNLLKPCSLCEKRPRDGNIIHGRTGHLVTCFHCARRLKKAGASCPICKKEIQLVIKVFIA
Target sequence (Q00987 whole entry, looked up): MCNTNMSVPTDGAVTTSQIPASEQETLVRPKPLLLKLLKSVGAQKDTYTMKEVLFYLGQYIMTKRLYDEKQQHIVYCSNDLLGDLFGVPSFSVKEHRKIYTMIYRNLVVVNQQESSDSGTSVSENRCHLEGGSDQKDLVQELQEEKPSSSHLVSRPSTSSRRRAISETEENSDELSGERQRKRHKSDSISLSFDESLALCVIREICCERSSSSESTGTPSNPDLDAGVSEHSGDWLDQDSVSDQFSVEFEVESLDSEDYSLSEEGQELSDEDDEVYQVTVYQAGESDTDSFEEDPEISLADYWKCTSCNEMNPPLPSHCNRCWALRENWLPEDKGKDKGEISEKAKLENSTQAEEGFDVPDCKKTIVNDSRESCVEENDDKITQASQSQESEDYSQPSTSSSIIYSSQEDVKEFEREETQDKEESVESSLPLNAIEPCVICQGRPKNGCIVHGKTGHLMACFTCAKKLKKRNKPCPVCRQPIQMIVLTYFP
MPTP block – mitochondrial permeability transition pore inhibitors, primary screen, biochemical, isolated mouse mitochondria, absorbance. Ca2+ swelling absorbance, 30 min. AID 602449, 2012. 360,000 compounds, 1.4% hits. inhibition, % at 10 µM;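 active = inhibition of 50% or more, scaled per plate between neutral and stimulator controls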
NR3A LBD binder – binders of NR3A ligand-binding domain, primary screen, biophysical, differential scanning fluorimetry, uHTS; Glutamate receptor ionotropic, NMDA 3A (GRIN3A) ligand-binding domain; NR3A LBD differential scanning fluorimetry, Tm shift; 0% = protein alone, 100% = glycine-bound protein; Tm shift relative to glycine control, % at 25 µM; 340,000 compounds, 2.5% hits;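 active = melting temperature shift of at least 10% of the positive control shift, at one fixed dose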
CSC inhib – cancer stem cell viability inhibitors, primary screen, luminescence | inhibition, % at 7.5 µM | cancer stem cell-like cells viability | AID 2717, 2010 | 300,000 compounds, 1.1% hits; in the data active = inhibition above about 75%; inconclusive = no clear call, values can overlap the other calls; tested in HMLE shEcad cells
Beta cell apopt – inhibitors of cytokine-induced beta cell apoptosis, primary screen, luminescence | INS-1E cytokine-induced death, ATP luminescence, 48 h; percent of positive-control rescue, neutral wells zero | protection from apoptosis, % (no concentration beside the values) | 300,000 compounds, 0.8% hits;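 active = Every replicate reaches about 75%, or at least half do and their mean reaches it too, limit read from the data; inconclusive = At least half of replicates reach the limit but their mean does not; inactive = Under half of replicates reach the limit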;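 also: higher means more ATP so stronger rescue from cytokine killing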
Each line names hits and unclear results; the compound was inactive in the other large screens. The list is not random: actives were taken first. Their share in the collection is about 6.6%.

O=C(/C=C/c1ccc2c(c1)OCO2)Nc1nc(-c2ccccc2)cs1	CSC inhib 98.5 (no result: Beta cell apopt)
Cc1[nH]nc(SCC(=O)Nc2cccc(O)c2)c1[N+](=O)[O-]	NR3A LBD binder 22
CCc1ccc2nc(NC(=O)CN3C(=O)NC4(CCCC4)C3=O)sc2c1	NR3A LBD binder 11.2
COc1cccc(-c2c(-c3cc(OC)cc(OC)c3)n(C)c3ccc(-c4ccc(OC)nc4)cc23)c1	none
Cc1ccc(Nc2cc(C)c(O)c(C)c2)cc1	none
COc1cc(F)c(C2=CC(=O)C[C@H](c3ccc(Cl)cc3)C2)cc1F	CSC inhib 78
Cc1ccccc1OCC(O)Cn1c(=N)n(CCN2CCOCC2)c2ccccc21 (stereo unspecified)	none
Clc1ccc2c(SCC3CO3)c3ccccc3nc2c1 (stereo unspecified)	NR3A LBD binder 12.6 (no result: Mdm2 MdmX PPI, CSC inhib, Beta cell apopt)
CC1CCC2(CC1)NC(=O)N(CC(=O)NC(C)c1ccc(F)c(F)c1)C2=O (stereo unspecified)	none
C=C(C)CNC(=S)N=Nc1c(O)[nH]c2ccc([N+](=O)[O-])cc12	NR3A LBD binder 25
Cc1ccc(S(=O)(=O)N2CCCCC2CCNC(=O)C(=O)NCc2ccco2)cc1 (stereo unspecified)	NR3A LBD binder 18.1
O=C(Nc1ccc(S(=O)(=O)N2CCOCC2)cc1)c1ccc(Cl)s1	NR3A LBD binder 35
Cc1ccc(C(=O)ONc2ccc(N=NC(=O)c3ccccc3O)cc2)cc1	CSC inhib 78.4
COc1ccc(Nc2nc(=O)c3cc([N+](=O)[O-])ccc3s2)cc1	NR3A LBD binder 13 (no result: Mdm2 MdmX PPI, CSC inhib, Beta cell apopt)
O=C1CC(C(=O)N2CCN(S(=O)(=O)c3cccc(F)c3)CC2)CN1Cc1ccccc1Cl (stereo unspecified)	none
COc1ccc(S(=O)(=O)N2CCCCC2)cc1NC(=O)CN(Cc1ccco1)Cc1ccco1	none (no result: CSC inhib)
COc1cccc(NC(=O)CN2C(=O)C3(OCCCO3)c3ccccc32)c1	NR3A LBD binder 11.1 (no result: CSC inhib)
NNC(=O)CSc1cccc2cccnc12	none
CCOc1ccc(Br)cc1C(=S)N1CCCC1	none
N#C/C(=C/c1cccs1)c1nc2ccccc2[nH]1	NR3A LBD binder 15
COc1ccc(CCNC(=O)c2cccn2C)cc1	none (no result: Gli-Sufu block)
CCOC(=O)c1sc(=S)n(Cc2ccccc2)c1C	NR3A LBD binder 14
O=[N+]([O-])c1ccc(O)c2ncccc12	CSC inhib 82, Beta cell apopt 97
CCCCCCSc1cccc(-c2nc3ccc(C)cn3c2NCc2ccccc2)c1	CSC inhib 80.2
Cc1c(C(=O)N2CCCCC2)c(S(=O)(=O)N2CCN(c3ccccc3F)CC2)c(C)n1C	none (no result: Beta cell apopt)
Cc1[nH]c2ccccc2c1C(=O)COC(=O)c1cccc(S(=O)(=O)N2CCCCC2)c1	NR3A LBD binder 21
Cc1cccc(C(=O)OCC(=O)NCc2cccs2)c1	none
O=C(COc1ccc(S(=O)(=O)N2CCCC2)cc1Cl)NCc1cccnc1	none
CC(=O)c1ccc(S(=O)(=O)N2CCN(CC(=O)Nc3ccc(Cl)c([N+](=O)[O-])c3)CC2)cc1	none
Oc1ccc(C=NNC(=S)Nc2ccc(F)cc2)c(O)c1	NR3A LBD binder 27.2 (no result: Mdm2 MdmX PPI, CSC inhib, Beta cell apopt)
CC(O)(c1cccnc1)c1nc(-c2cccc3cccnc23)cs1 (stereo unspecified)	none (no result: Gli-Sufu block, Mdm2 MdmX PPI, NR3A LBD binder, CSC inhib, Beta cell apopt)
CC(=O)Cc1cc(O)c2ccccc2c1OC(=O)c1ccc(Br)cc1	Beta cell apopt 108.0
Cc1csc(C(=O)O)c1NC(=O)c1c(Cl)cccc1Cl	none
COc1cccc(Nc2nn3c(=O)c4ccccc4nc3s2)c1	NR3A LBD binder 23
COC1=C(C)C(=O)C2=C(C1=O)C1C3CC4=C(C(=O)C(OC)=C(C)C4=O)C(CNC(=O)C(C)=O)N3C(C#N)C(C2)N1C (stereo unspecified)	Gli-Sufu block 80.9 (no result: Mdm2 MdmX PPI, CSC inhib, Beta cell apopt)
CCn1c(SC(C)C(=O)NC2CCCC2)nc2cc(S(N)(=O)=O)ccc21 (stereo unspecified)	none (no result: CSC inhib)
C(=NN=C1c2ccccc2-c2ccccc21)c1c[nH]c2ccccc12	NR3A LBD binder 16.8 (no result: Mdm2 MdmX PPI, CSC inhib, Beta cell apopt)
Nc1cc(S(=O)(=O)C(F)(F)F)ccc1C(=O)O	none
O=C1CCc2cc(S(=O)(=O)Nc3ccccc3)ccc2N1	none
C/C(N)=C(/C#N)C(=O)CSc1nc2cc(Cl)ccc2s1	none
O=C(NCc1ccc(Cl)cc1)C1CCC(=O)N(C2CCCCCC2)C1 (stereo unspecified)	NR3A LBD binder 10.0 (no result: Beta cell apopt)
CCCCCCn1ccc(=N)cc1	Beta cell apopt 120
N#Cc1c(-c2ccccc2)cc(-c2ccc(O)cc2)nc1N	NR3A LBD binder 15 (no result: CSC inhib, Beta cell apopt)
COCc1cc(/C=N\NC(=O)c2ccc(Cl)cc2)ccc1OC	NR3A LBD binder 11.3
CC(=O)Nc1ccc(NC(=O)c2cc(-c3cc(C)c(C)cc3O)n[nH]2)cc1	NR3A LBD binder 31.9
Cc1ccccc1NC(=S)NCCC(c1ccccc1)c1ccccc1	none
CC(=O)Nc1ccc2nc(NC(=O)c3ccc([N+](=O)[O-])s3)sc2c1	none (no result: Gli-Sufu block, MPTP block, NR3A LBD binder)
CC1CCCN(CCCOc2ccc(Br)cc2Cl)C1 (stereo unspecified)	CSC inhib 194
COc1ccc(-c2ccc3c(c2)c(-c2cccs2)c(-c2cc(OC)cc(OC)c2)n3C)cc1	none
CC(C)(C)OC(=O)N[C@@H](Cc1ccccc1)c1nnc(S(=O)(=O)Cc2cccc(F)c2)o1	CSC inhib inconclusive (no result: MPTP block)
Nn1c(COc2ccccc2F)nnc1SCC(=O)NCC1CCCO1 (stereo unspecified)	none (no result: Gli-Sufu block, Mdm2 MdmX PPI, NR3A LBD binder, CSC inhib, Beta cell apopt)
Cc1ccc(C(=O)N/N=C/c2cc(C)n(-c3ccc(Br)cc3)c2C)cc1[N+](=O)[O-]	NR3A LBD binder 14
COc1ccc(-c2ccc3c(c2)[C@@H]2C[C@H](N(C)C(=O)C(C)(C)C)[C@H]([C@H](C)O)C(=O)N2CC3)cc1	none (no result: Mdm2 MdmX PPI, CSC inhib, Beta cell apopt)
N#CC1=C(N)c2ccccc2CC12CCCCC2	none
CC(=O)Nc1ccc(NC(=O)/C=C/c2ccc3c(c2)OCO3)cc1	none
Cc1nc(C)c(-c2csc(Nc3cccc(O)c3)n2)s1	NR3A LBD binder 20
Nc1cccc(/C=C/c2ccncc2)c1	none
Cc1ccccc1NC(=O)COC(=O)c1ccc(CSc2ccc(Cl)cc2)cc1	NR3A LBD binder 12
O=c1[nH]c(S)c(/C=C2\C=Nc3ccccc32)s1	NR3A LBD binder 34
CCCOC(=O)c1ccc(Oc2cn[nH]c2-c2ccc(OC)cc2O)cc1	NR3A LBD binder 17, CSC inhib 104
Oc1ccc(/C=N/n2c3ccccc3c3ccccc32)cc1	NR3A LBD binder 15.6
O=C(/C=C/c1ccccc1[N+](=O)[O-])N1CCc2ccccc2C1	none
